According to PubChem BioAssay (Tox21):
A number with no mark means an inactive call. Records with an inconclusive call do not appear. A call without a number means that no potency is given here. Active and inactive are the calls of the source. Calls come from the whole dose curve.

Tests used:
[1] = molecular target: Acetylcholinesterase (Homo sapiens) (UniProt P22303); assay: Acetylcholinesterase (AChE) small molecule antagonists: colormetric cell-based qHTS assay (AID 1347395); note: nearly all actives have a fitted effect of over 30% in size; note: potency is the fitted concentration of half-maximal effect
How it was run: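 Neuroblastoma line SH-SY5Y supplied the enzyme; cells were preincubated with compound for 30 min at 37 C and 5% CO2. Acetylthiocholine with DTNB was then added for 90 min at 37 C, and thiocholine was measured by colour.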

[2] = molecular target: Acetylcholinesterase (Homo sapiens) (UniProt P22303); assay: Acetylcholinesterase (AChE) small molecule antagonists: fluorescence cell-based qHTS assay (AID 1347398); settings: Potency: AChE activity; outcome: AChE activity; note: nearly all actives have a fitted effect of over 50% in size; note: potency is the fitted concentration of half-maximal effect
How it was run: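 Thiocholine generated from acetylthiocholine by SH-SY5Y cell AChE is detected with Thiolite Green (Ex/Em 490/520 nm) after 40 min at room temperature, following 30 min compound pretreatment at 37 C.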

[3] = molecular target: Acetylcholinesterase (Homo sapiens) (UniProt P22303); assay: Acetylcholinesterase (AChE) small molecule antagonists: enzyme-based qHTS assay with human liver microsomes (AID 1347399); settings: Potency: qHTS inhibition; outcome: qHTS inhibition; note: nearly all actives have a fitted effect of over 60% in size
How it was run: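 Recombinant human AChE (50 mU/mL in the enzyme mix) and human liver microsomes (0.25 mg/mL final) were preincubated with compound and NADPH (0.25 mg/mL final) for 30 min at 37 C. Acetylthiocholine/DTNB was then added; thiocholine was read colorimetrically after 10 min at room temperature.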

Chain of Acetylcholinesterase (Homo sapiens) (P22303 whole entry, looked up): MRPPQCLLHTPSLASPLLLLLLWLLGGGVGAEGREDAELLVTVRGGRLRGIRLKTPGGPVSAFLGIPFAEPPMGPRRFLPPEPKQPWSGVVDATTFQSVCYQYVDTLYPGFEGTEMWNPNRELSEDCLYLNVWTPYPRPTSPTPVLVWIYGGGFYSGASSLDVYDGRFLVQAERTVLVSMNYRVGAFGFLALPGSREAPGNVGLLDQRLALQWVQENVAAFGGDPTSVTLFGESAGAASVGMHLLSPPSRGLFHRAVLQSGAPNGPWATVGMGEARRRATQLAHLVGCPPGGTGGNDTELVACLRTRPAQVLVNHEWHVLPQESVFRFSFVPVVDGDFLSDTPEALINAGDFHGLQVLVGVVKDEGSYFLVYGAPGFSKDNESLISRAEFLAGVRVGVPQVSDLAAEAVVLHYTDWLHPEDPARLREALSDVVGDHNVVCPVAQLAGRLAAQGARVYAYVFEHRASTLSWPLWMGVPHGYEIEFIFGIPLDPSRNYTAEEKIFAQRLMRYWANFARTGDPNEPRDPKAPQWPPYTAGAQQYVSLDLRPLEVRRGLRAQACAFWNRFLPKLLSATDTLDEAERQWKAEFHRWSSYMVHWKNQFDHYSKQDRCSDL

Compound	Potency [1]	Potency [2]	Potency [3]	outcome [1]	outcome [2]	outcome [3]
CCCCCCCCCCCCOCCOS(=O)(=O)O	inactive	inactive	inactive			
C=CC(=O)O	inactive	inactive	inactive			
COCc1ccc(COC)cc1	inactive	inactive	inactive			
O=C1NCCN1CCN1CCC(c2cn(-c3ccc(F)cc3)c3ccc(Cl)cc23)CC1	inactive	24.5 µM (active)	inactive			
CCOC(C)(C)C	inactive	inactive	inactive			
Cc1cccc(C)c1NC(=O)CN(CC(=O)O)CC(=O)O	inactive	inactive	inactive			
CN1CCN(C(=O)C2CCCCC2)CC1	inactive	inactive	inactive			
CCCCCCCCCCCCCCCCCCOS(=O)(=O)O	inactive	inactive	inactive			
Cc1ccccc1C#N	inactive	inactive	inactive			
CSC(=O)c1cccc2nnsc12	35.6 µM (active)	39.9 µM (active)	inactive			
C=COCCCC	inactive	inactive	inactive			
CCCCCCCCCOC(=O)c1ccc(O)cc1	inactive	inactive	inactive			
O=C1CCCN1CCO	inactive	inactive	inactive			
CC1=CP(=O)(c2ccccc2)CC1 (stereo not given)	inactive	inactive	inactive			
COc1ccc(N=Nc2cc(C)c(N=Nc3ccc(S(=O)(=O)O)cc3)cc2OC)cc1	inactive	inactive	inactive			
COc1ccc(/C=C/C(=O)c2ccc(OC)cc2OC)cc1	inactive	inactive	inactive			
CCCCC/C=C/CC1CC(=O)OC1=O (stereo not given)	inactive	inactive	inactive			
CC(C)C(OC(=O)c1ccccc1)C(C)(C)COC(=O)c1ccccc1 (stereo not given)	inactive	inactive	inactive			
C[C@H]1NCc2cc(-c3ccc4c(=O)c(C(=O)O)cn(C5CC5)c4c3OC(F)F)ccc21				inactive	inactive	inactive
CC(C)CCCCCCCCCCCCCCC(=O)O	inactive	inactive	inactive			
